Rows were chosen to be rich in hits. Some 17% of all compounds tested hit in one or more screens of this group.
TDP1 cell noCPT – qHTS for Inhibitors of human tyrosyl-DNA phosphodiesterase 1 (TDP1): qHTS in cells in absence of CPT. DT40 Tdp1-/- hTDP1 cells, no CPT, ATP luminescence, 48 h. AID 686978, 2013. 15% of 420,000 active. Potency, µM (highest dose often 46.2 µM), without a hit: at the highest dose activity change, negative = growth inhibition, most hits filed as inhibitors; further: on the % scale 0 is the no-effect control and ±100 the full control effect; nearly all actives have a fitted effect of over 55% in size
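Readout: luminescence from CellTiter-Glo after 30 min in the dark at RT. Cells: DT40 Tdp1-/- with stable hTDP1, 400/well. Exposure: compounds alone, ≥48 hr, 37 °C.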
ATXN2 expr inh – inhibitors of ATXN2 expression; HEK-293 ATXN2-luciferase reporter, luminescence, 24 h; Potency, µM (top dose mostly 57 µM), without a hit: at the top dose activity change, negative = inhibition, usual class: inhibitors; 0.72% of 360,000 active; AID 1745845; further: on the % scale 0 is the no-effect control and ±100 the full control effect; nearly all actives have a fitted effect of over 55% in size
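qHTS (up to 57 uM final) was run with 24 h compound exposure of reporter cells at 37 °C. Each well was multiplexed: SteadyGlo luminescence measured ATXN2-luciferase expression after a fluorogenic Gly-Phe-AFC viability readout (25 uM final).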
TGFb inhibitor – blocks TGF-b signaling; AID 588855; HepG2 CAGA-GFP TGF-b/SMAD3 reporter, GFP fluorescence, 18 h; TGF-beta stimulated, 500 pg/mL final; 1.2% of 410,000 active; Potency, µM (series often up to 46.1 µM), for inactives: at the highest dose activity, negative = inhibition, hits mostly inhibitors; further: on the % scale 0 is the no-effect control and ±100 the full control effect; nearly all actives have a fitted effect of over 65% in size
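GFP signal (ex488/em500-530) from TGF-beta-stimulated HEPG2 CAGA-GFP cells, 500 pg/mL final, 18 h at 37 degrees C in DMEM plus 1% FBS, normalized to unstimulated and DMSO-stimulated controls.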
ATXN viability – cell viability loss in ATXN counter-screen; 0.49% of 400,000 active; Potency, µM (doses to about 56.7 µM), usual class: cytotoxic; S2 cells (HEK-293 line with an ATXN2-luciferase reporter) viability, CellTiter-Fluor protease fluorescence, 24 h; further: nearly all actives have a fitted effect of over 40% in size
TDP1 cell CPT – growth inhibition of DT40 Tdp1-/-;hTDP1 cells with camptothecin (screen for TDP1 inhibitors) | 12% of 420,000 active | Potency, µM (highest dose often 46.2 µM), without a hit: at the top dose activity change, negative = growth inhibition, actives largely listed as inhibitors | chicken DT40 Tdp1-/-;hTDP1 cells + 20 nM CPT, ATP luminescence, 48 h; further: on the % scale 0 is the no-effect control and ±100 the full control effect; nearly all actives have a fitted effect of over 55% in size
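Cell growth measured by CellTiter-Glo luminescence after a minimum 48 h, 37 C compound exposure with 20 nM CPT in Tdp1-knockout DT40 cells stably expressing hTDP1, seeded 400/well; qHTS titration format.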
HepG2 viability – HepG2 cytotoxicity, counter-screen for TGF-b inhibitors; Potency, µM (series often up to 46.1 µM), inactives show at the top dose activity change, negative = cytotoxicity, most hits filed as cytotoxic; AID 588856; HepG2 CAGA-GFP viability, ATP luminescence, 18 h; 0.76% of 410,000 active
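CellTiter-Glo luminescence gave cytotoxicity after 18 hours at 37 degrees C. The cells were HepG2 CAGA-GFP in 1% FBS DMEM, stimulated with 500 pg/mL TGF-beta after compound addition. %Activity was normalised to no-cell wells (complete cell-killing) and DMSO (no toxicity), and curves were fitted and classified.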
An asterisk follows results filed as active; i = inactive; ? = inconclusive; · = not tested or not shown; ! = not confirmed by another sample; [ ] = dose if it differs, or a comment. The call rests on the fitted dose curve; in most records, active means well fitted curve in the direction sought with a large enough effect; inconclusive means small, poorly fitted or top-dose-only effect, or another doubt; inactive means no such curve, though single readings can be large; an effect the other way counts as inactive or inconclusive. Potency means the concentration at half of the fitted maximal effect.

SMILES	TDP1 cell noCPT	ATXN2 expr inh	TGFb inhibitor	ATXN viability	TDP1 cell CPT	HepG2 viability
O=C(CCl)N1N=C(c2ccco2)CC1c1ccco1 (centres undefined)	13µM*	-15.5%	11.2µM*	i	9.2µM*	-84.6%
Cc1ccc(/C=C/C(=O)NCCc2cccc(Cl)c2)o1	18.4µM*	11.7%	0.0%	i	10.3µM*	7.8%
CCOC(=O)CCCc1ccc(/C(C)=N/NC(=S)NC)cc1	?	·	-9.1%	?	?	-8.8%
Cc1cc(C)c(S(=O)(=O)Nc2ccc3c(c2)CCC3)c(C)c1	18.4µM*	?	17.8µM*	i	?	-87.3%
CC(C)(C)C(=O)Nc1sc2c(c1C#N)CCN(Cc1ccccc1)C2	23.1µM*	2.6%	12.1%	i	?	-19.2%
Cc1cccc(-n2nc([N+](=O)[O-])c(=NC3CCN(Cc4ccccc4)CC3)n2O)c1	11.6µM*	·	?	i	8.2µM*	15.8µM*
Cc1cc(-n2c(C)cc(C(=O)CSc3ccc4c(c3)OCCO4)c2C)no1	25.9µM*	3.2%	-1.2%	i	?	-17.7%
CCc1ccc(S(=O)(=O)Nc2cccc(-c3ccc4nncn4n3)c2)s1	14.6µM*	-1.7%	3.3%	i	?	-13.7%
CCNC(=O)C1CCCN(C(=O)c2ccc3c(c2)CCO3)CC1 (centres undefined)	-26.0%	8.7%	4.2%	i	27.6%	-1.2%
COc1cc(NC(=O)Cc2c(C(=O)O)c(C)cn2C)cc(OC)c1	-11.1%	10.8%	-4.9%	i	7.6%	3.1%
Cc1cc(C)n(-c2nc3ccccc3nc2N2CCN(S(=O)(=O)c3ccc4ccccc4c3)CC2)n1	14.1µM*	-11.3%	25.1%	?	?	-17.3%
O=C(O)c1ccc(Nc2nc(-c3ccccc3)nc3ccccc23)cc1	20.6µM*	·	-9.7%	?	23.1µM*	-29.3%
COc1cccc(/C=N/NC(=O)c2cc3cc([N+](=O)[O-])ccc3s2)c1O	0.461µM*	?	0.0%	·	0.92µM*	10µM*
Clc1ccc(-c2nnc(SCc3nc4ccccc4[nH]3)o2)c(Cl)c1	9.2µM*	-0.4%	-15.2%	i	?	-30.7%
O=[N+]([O-])c1cccc(N/N=C/c2ccc(N3CCOCC3)cc2)c1	16.4µM*	?	10.8%	?	18.4µM*	-8.5%
CCOC(=O)c1cc(-c2ccccc2)n(CCCC(=O)Nc2ccc(CC)cc2)c1C	?	·	?	·	?	-41.2%
COC(=O)c1ccc(CCc2cc(O)ccc2O)cc1	5.17µM*	?	0.0%	?	2.91µM*	-9.6%
Cc1ccccc1CN1CCCN(CC(=O)Nc2ccc3c(c2)OCCO3)S1(=O)=O	-23.8%	10.7%	-21.8%	i	-30.0%	-24.2%
CC(C)N1C(=O)C(Cc2nc3ccccc3c(=O)n2-c2ccccc2)c2ccccc21 (centres undefined)	-20.8%	-11.3%	-3.0%	i	?	-27.0%
O=C(c1cnccn1)N1CCC2(CCCN(c3ccncc3)C2)CC1	-12.2%	·	·	·	2.4%	·
CCCCN(CC)CCNC(=O)Cn1cnc2sc(C)c(S(=O)(=O)N3CCC(C)CC3)c2c1=O	-9.1%	-0.5%	-9.8%	i	3.4%	-10.7%
O=C(NC(=S)Nc1ccccc1C(=O)O)c1cncc(Br)c1	?	-1.9%	5.5%	i	?	2.6%
COc1ccc(C(C(=O)Nc2ccc(F)cc2)N2CCN(C(=O)c3ccco3)CC2)cc1 (centres undefined)	-15.3%	·	·	·	-1.4%	·
CCS(=O)(=O)c1ncc(Cl)c(C(=O)Nc2c(C(=O)c3ccc(C)cc3)oc3ccccc23)n1	1.64µM*	12.0%	-20.6%	i	1.64µM*	-11.4%
CC(C)(C)n1ncc2c(=O)n(Cc3ccc(F)cc3Cl)cnc21	·	·	-5.7%	·	·	-38.4%
SMILES	TDP1 cell noCPT	ATXN2 expr inh	TGFb inhibitor	ATXN viability	TDP1 cell CPT	HepG2 viability
O=[N+]([O-])c1ccc(-c2nc(-c3cccs3)c(-c3cccs3)[nH]2)cc1	11.6µM*	?	-11.8%	?	11.6µM*	-48.0%
COc1cccc(CN2CCNC(=O)C2CC(=O)N(C)Cc2cnccn2)c1OC (centres undefined)	-16.1%	7.3%	17.7%	i	-4.8%	22.1%
CCc1ccccc1NC(=O)Cn1nnc(-c2nc(-c3ccncc3)no2)c1N	2.1%	·	·	·	-4.9%	-2.0%
COCCN1C(=O)CCC1(C)C(=O)Nc1c(C)cccc1C (centres undefined)	11.0%	5.4%	-12.3%	i	-7.6%	2.1%
CC(CSc1nc2ccccc2s1)Cn1c(N2CCCC2)nc2c1c(=O)[nH]c(=O)n2C (centres undefined)	16.4µM*	4.3%	-5.0%	i	?	-30.0%
COc1ccc(-n2nnnc2C(CCc2ccccc2)N2CCN(C/C=C/c3ccccc3)CC2)cc1 (centres undefined)	16.4µM*	-16.9%	-69.8%	?	?	-5.7%
COCCNC(=O)c1ccc2c(Cl)c3c(nc2c1)CCC3	-25.4%	23.8%	20.8%	i	5.0%	0.0%
Cn1c(CCNC(=O)c2ccco2)nc2cc(NC(=O)c3ccco3)ccc21	-25.0%	34.4%	20.4%	i	?	-2.0%
OCCNCc1ccc(-c2ccccc2)cc1	?	?	-31.5%	i	-25.9%	-28.7%
COC(=O)c1cc(CNC(=O)c2ccc3ccccc3n2)cc(NC(=O)c2cccc(OC)c2)c1	-13.6%	·	·	?	-0.9%[9.04 µM]	·
COc1c(-c2coc3cc4c(cc3c2=O)CC(OC(C)=O)C(C)(C)O4)ccc2c1C=CC(C)(C)O2 (centres undefined)	0.92µM*	·	·	·	1.3µM*	·
COc1ccccc1N(C)S(=O)(=O)c1ccc(C(=O)NC2CCCCC2)cc1	?	-8.7%	3.0%	i	14.6µM*	2.5%
O=C(Oc1ccccc1)N1CCCC1	0.0%	·	-16.3%	i	5.1%	-11.4%
Cc1c(NC(=O)c2ccc(C(=O)Nc3c(C)n(C)n(-c4ccccc4)c3=O)cc2)c(=O)n(-c2ccccc2)n1C	-2.3%	·	6.6%	i	?	1.0%
CC1CCN(C2CC(=O)N(c3ccc(Br)cc3Br)C2=O)CC1 (centres undefined)	-20.4%	-2.1%	-7.1%	i	?	-4.2%
CCCN(CCC)C(=O)c1nn(C)c2c1CSc1ccc(C)cc1-2	18.4µM*	-5.7%	-0.8%	?	?	-18.9%
COC(=O)c1c(NC(=O)c2nc(SCc3cccc(C)c3)ncc2Cl)sc2c1CCCC2	-2.8%	0.9%	-17.3%	i	-20.1%	-11.2%

Assay outcomes from PubChem BioAssay.
